This is a sample that favours compounds with a hit; in the whole collection about 2.3% have one here.
Bcl-xL primary = inhibitors of human Bcl-xL, primary screen, biochemical, fluorescence polarization, HTS | Bcl-2-like protein 1 (Homo sapiens), Q07817 | GST-Bcl-xL / FITC-Bim BH3 peptide fluorescence polarization | inhibition, % at 10.9 µM | hit rate 0.7% among 320,000;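 active = inhibition above the mean of all tested compounds plus 3 SD, cutoff set per campaign, cut at about 30% in these data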;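 note: 0% = DMSO wells and 100% = unlabeled Bim-BH3 peptide competitor; inhibitors lower millipolarization by displacing the labeled peptide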
Mcl1 Bid PPI = Mcl-1/Bid binding inhibitors, primary screen, biochemical, TR-FRET, 1536-well; Induced myeloid leukemia cell differentiation protein Mcl-1 (Homo sapiens), Q07820; TR-FRET Mcl-1/Bid-Dy647 peptide binding; inhibition, % at 21.7 µM; hit rate 0.97% among 220,000; AID 1021, 2008;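 active = compounds that cut the binding signal by more than half at the single screening dose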;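 note: His-tagged Mcl-1 with europium anti-His antibody binding Bid BH3 peptide; 0% = Mcl-1 plus peptide wells and 100% = peptide-only wells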
MCL1-BIM inh = inhibitors of MCL1 binding to BIM-BH3, primary screen, biochemical, fluorescence polarization; hit rate 0.68% among 320,000; inhibition, % at 10.9 µM; GST-MCL1 / FITC-Bim-BH3 fluorescence polarization; AID 2057, 2009;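 active = inhibition above the mean inhibition of all tested compounds plus 3 SD, set per campaign, cut at about 40% in these data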;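 note: 0% = DMSO wells and 100% = unlabeled Bim-BH3 peptide control; higher means more loss of mP so more displacement of Bim peptide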
GLD-1 TGE inh = GLD-1/TGE RNA complex disruptors, primary screen, biochemical, fluorescence polarization | hit rate 0.44% among 320,000 | AID 2280, 2010 | inhibition, % at 5.96 µM | purified GLD-1 + fluorescein TGE RNA | Female germline-specific tumor suppressor gld-1 (Caenorhabditis elegans), Q17339;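 active = percent inhibition above a per-plate cutoff, the plate mean of test compounds plus 3 SD, cut at about 30% in these data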;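 note: 0% = DMSO wells with GLD-1 and probe and 100% = wells lacking GLD-1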
Target sequence (Q17339 whole entry, looked up): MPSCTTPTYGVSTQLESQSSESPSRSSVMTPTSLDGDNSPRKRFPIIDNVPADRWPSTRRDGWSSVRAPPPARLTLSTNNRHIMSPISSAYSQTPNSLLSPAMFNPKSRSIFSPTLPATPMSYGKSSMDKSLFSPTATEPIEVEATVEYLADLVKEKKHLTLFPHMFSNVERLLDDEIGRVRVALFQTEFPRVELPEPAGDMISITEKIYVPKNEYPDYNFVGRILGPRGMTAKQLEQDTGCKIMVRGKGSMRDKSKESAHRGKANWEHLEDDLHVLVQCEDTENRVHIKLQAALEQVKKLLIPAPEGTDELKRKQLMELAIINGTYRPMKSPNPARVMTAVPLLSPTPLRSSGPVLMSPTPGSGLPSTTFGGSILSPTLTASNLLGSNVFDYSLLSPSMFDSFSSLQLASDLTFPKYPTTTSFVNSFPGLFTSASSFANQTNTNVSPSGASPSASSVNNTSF
Mcl1 Noxa PPI = Mcl-1/Noxa binding inhibitors, primary screen, biochemical, TR-FRET, 1536-well. TR-FRET Mcl-1/Noxa peptide binding, 2 h. hit rate 1.5% among 220,000. inhibition, % at 21.7 µM. Induced myeloid leukemia cell differentiation protein Mcl-1 (Homo sapiens), Q07820;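 active = compounds that cut the protein-peptide binding signal by more than 50% relative to plate controls in a single-dose test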;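 note: His-tagged Mcl-1 with rhodamine Noxa BH3 peptide and terbium anti-His antibody; 0% = Mcl-1 plus Noxa peptide wells and 100% = peptide-only wells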
Mcl-1 Bim block = inhibitors of Bim peptide binding to Mcl-1, primary screen, biochemical, bead-based flow cytometry, multiplex | Induced myeloid leukemia cell differentiation protein Mcl-1 (Homo sapiens), Q07820 | Bim peptide-Mcl-1 binding | inhibition, % at 10 µM | hit rate 0.1% among 190,000; in the data active = inhibition above about 40%;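 note: 0% = no compound tracer wells and 100% = peptide blocker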
Active calls of the source: *; / = no result given.

SMILES	Bcl-xL primary	Mcl1 Bid PPI	MCL1-BIM inh	GLD-1 TGE inh	Mcl1 Noxa PPI	Mcl-1 Bim block
CC(=O)c1c(C(C)=O)c(C)n(-c2ccc(C(=O)O)cc2)c1C	4	-26	6	0	/	-1
Cc1ccc2c(C)c(C(=O)N3CCCCC3CO)oc2c1C (stereo not drawn)	1	/	-1	-3	/	/
O=C(c1ccco1)N1CCN(C(c2ccc(F)cc2)c2nnnn2Cc2cccs2)CC1 (stereo not drawn)	5	62*	3	5	25	-3
COC(=O)CSc1nc(N2CCOCC2)c2c(c1C#N)CCCC2	0	-19	-1	-4	18	/
COc1ccc(-c2ccc(CCC(=O)O)n2NC(=O)c2cccs2)cc1	0	-43	0	-7	3	0
O=C(Nc1c2ccccc2nc2ccccc12)C(Cl)(Cl)Cl	36*	53*	35	19	43	3
Oc1cc(-n2cccn2)c(O)cc1-n1cccn1	13	-241	8	19	70*	/
Cc1ccc(-c2ccc(CCC(=O)O)n2NC(=O)c2cccs2)cc1	3	-40	0	2	-6	49*
COC(=O)C(C)(C)ONC(=O)Nc1ccccc1[N+](=O)[O-]	5	-20	-2	-4	-8	0
O=[N+]([O-])c1ccc(-c2cn(-c3ccc(Cl)cc3)c(=S)[nH]2)cc1	3	68*	-3	-1	90*	13
CCCCN(Cc1cc2cc(OC)ccc2[nH]c1=O)C(=O)c1ccccn1	6	65*	7	2	5	-3
O=C(c1ccccc1CCc1ccccc1)N1CCOCC1	5	57*	-4	1	2	-4
Cc1cc2nc(-c3ccc(SCC(=O)Nc4nccs4)nc3)[nH]c2cc1C	/	25	/	/	73*	-6
Nc1n[nH]c(=S)n1/N=C1/C(=O)Nc2ccccc21	/	22	/	/	71*	0
Cc1ccc(NC(=O)c2ccc3ncsc3c2)cc1S(=O)(=O)N(C)C	3	67*	3	5	48	/
CCOC(=O)c1c(NS(=O)(=O)Cc2ccccc2)sc2c1CCCC2	8	8	9	0	30	0
COC(=O)c1c(NC(=O)COC(=O)c2ccc(NC(=O)CC#N)cc2)sc2c1CCCCC2	-12	19	-18	-10	67*	0
CCOC(=O)c1c(NC(N)=O)sc(C)c1C	5	-67	-5	6	-4	-1
CCOC(=O)CC(=O)CSc1nc2ccc(C)cc2cc1C#N	29	-27	15	83*	42	0
OCCNCCCOc1ccc(Cl)cc1Br	3	1	-1	-1	-1	-3
N#CCc1nn2c3c(cnc2c1C#N)C(=O)CCC3	19	-10	22	-22	18	1
CC(=O)c1ccc(-n2nnnc2SCC(=O)Nc2sc(C)c(C)c2C#N)cc1	9	57*	2	-1	65*	-1
CN(C)N1C(N)=C(C#N)C(c2ccccc2F)C2=C1CC(C)(C)CC2=O (stereo not drawn)	8	/	6	1	/	/
O=C(NC12CC3CC(CC(C3)C1)C2)OCCNC1CCCCC1	6	-14	9	-2	6	/
O=C1CCC/C(=N/NC(=O)c2sc3ccccc3c2Cl)C1	2	-202	-32	103*	-51	/
COc1cccc2c(=O)c(SC(F)(F)C(F)C(F)(F)F)c(C)[nH]c12 (stereo not drawn)	1	-4	8	6	14	0
CC(C)c1ccc(/C=C2\Oc3c(ccc(O)c3CN3CCN(C)CC3)C2=O)cc1	41*	-24	36	-6	4	1
O=C(c1ccco1)N1CCN(C(=O)c2ccccc2OCc2ccccc2)CC1	/	/	/	-5	/	/
CCC(CC)N1CCN(CC2CC=CCC2)CC1 (stereo not drawn)	3	42	2	0	31	-1

Screens from PubChem BioAssay.
